Experimental findings from PubChem BioAssay are described below.

Active and inactive are the calls of the source.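 Rule for the calls: active = compound that reduces growth-factor-driven endothelial tube area in a mixed cell culture, no cutoff stated; inactive = the rest.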

The nature of this experiment: inhibition of endothelial tube formation, primary screen, imaging, VEGF stimulated, CD31 staining, tube area, NPC library (AID 1117340). The note with it: VEGF-stimulated ADSC/ECFC co-culture, at 10 µM, stronger effect = higher value.
Regarding `Cc1cccc(C)c1OCC(C)N` (stereo not drawn), the tube area decrease is -2% (inactive).
Turning to `COc1ccc(C2CNC(=O)C2)cc1OC1CCCC1` (stereo not drawn), the tube area decrease is 1.1% (inactive).
With `CNS(=O)(=O)Cc1ccc2[nH]cc(CCN(C)C)c2c1`, the tube area decrease is 15.1% (inactive).
The result for `Nc1nc(F)nc2c1ncn2[C@@H]1O[C@H](CO)[C@@H](O)[C@@H]1O` reads 106% (active); that for `CCCCN(CCCC)CCC(O)c1cc2c(Cl)cc(Cl)cc2c2cc(C(F)(F)F)ccc12` (stereo not drawn), 96.1% (active); that for `CCN1CC(CCN2CCOCC2)C(c2ccccc2)(c2ccccc2)C1=O` (stereo not drawn), -7% (inactive).
For the compound `OCc1cccnc1`, the tube area decrease is -10% (inactive).
The result for `Cc1ccsc1C(=CCCN1CCC[C@@H](C(=O)O)C1)c1sccc1C` reads -6.2% (inactive).
As for `NS(=O)(=O)Cc1noc2ccccc12`, the tube area decrease was 3.7% (inactive).
Take `CCN(CC)CC1CCCCN1CC(=O)N1c2ccccc2C(=O)Nc2cccnc21` (stereo not drawn): the tube area decrease was -28.2% (inactive).
The result for `CN(C)CCCSc1ccccc1NC(=O)/C=C/c1ccccc1` reads 23.1% (inactive); that for `CCc1oc2ccccc2c1C(=O)c1cc(Br)c(O)c(Br)c1`, 101% (active).
As to `Cc1c[nH]c2ccccc12`, the tube area decrease is 5.5% (inactive).
The result for `O=NN(CCCl)C(=O)NC1CCCCC1` reads 56.7% (active).
For the compound `CCCN1CCCC[C@H]1C(=O)Nc1c(C)cccc1C`, the tube area decrease was -2.1% (inactive).
Consider `CCCc1c(OCCCCc2nn[nH]n2)ccc(C(C)=O)c1O`, for which the tube area decrease is 15.6% (inactive).
For `CCOC(=O)[C@H](CCc1ccccc1)N[C@@H](C)C(=O)N1[C@H](C(=O)O)C[C@@H]2CCC[C@@H]21` the value was -11% (inactive); for `CN1CCN(c2c(F)cc3c(=O)c(C(=O)O)cn4c3c2SCC4)CC1`, -3.6% (inactive).
